Screening results from PubChem BioAssay.
In the library only some 2.7% were active in any assay of this set; here they are far more common.
SENP8 block-1: human SENP8 protease inhibitors, primary screen, biochemical, fluorescence, Nedd8 protein substrate, uHTS | Sentrin-specific protease 8 (Homo sapiens), Q96LD8 | recombinant SENP8 | inhibition, % at 20 µM | 0.64% of 360,000 active; in the data active means inhibition mostly above about 40%, no sharp cut-off; inactive means mostly below about 27%
SENP7 block: SENP7 protease inhibitors, primary screen, biochemical, luminescence, uHTS; Sentrin-specific protease 7 (Homo sapiens), Q9BQF6; recombinant SENP7, Z-RLRGG-aminoluciferin luminescence, 40 min; inhibition, % at 5 µM; 1.5% of 330,000 active; AID 434973, 2010;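 active means inhibition above about 50% at the single test dose, limit read from the data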
SENP6 inh: SENP6 protease inhibitors, primary screen, biochemical, luminescence, uHTS; Sentrin-specific protease 6 (Homo sapiens), Q9GZR1; Recombinant SENP6 catalytic domain, aminoluciferin luminescence; inhibition, % at 10 µM; 1.8% of 330,000 active; AID 2599, 2010;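 active means inhibition above about 50% at the single tested dose, limit read from the data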
Target sequence (Q9GZR1 628-1112 limits assumed): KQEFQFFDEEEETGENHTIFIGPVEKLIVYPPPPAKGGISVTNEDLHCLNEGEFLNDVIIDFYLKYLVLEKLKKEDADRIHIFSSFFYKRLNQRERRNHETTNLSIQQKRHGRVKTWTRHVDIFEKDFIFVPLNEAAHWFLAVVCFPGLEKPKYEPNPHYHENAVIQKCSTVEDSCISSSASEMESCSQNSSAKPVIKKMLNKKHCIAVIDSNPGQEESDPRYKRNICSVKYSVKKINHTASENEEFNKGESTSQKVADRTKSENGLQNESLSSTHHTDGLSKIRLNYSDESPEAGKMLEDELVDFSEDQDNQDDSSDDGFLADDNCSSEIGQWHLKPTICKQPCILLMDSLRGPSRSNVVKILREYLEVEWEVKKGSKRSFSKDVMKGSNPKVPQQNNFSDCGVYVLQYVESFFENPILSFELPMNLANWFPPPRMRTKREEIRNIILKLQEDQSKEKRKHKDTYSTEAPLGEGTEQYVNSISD
HSP90 refold inh: HSP90 inhibitors, primary screen, cell lysate, luminescence; Heat shock protein HSP 90 (rabbit reticulocyte lysate; luciferase refolding); inhibition, % at 5.6 µM; Rabbit reticulocyte lysate, luciferase refolding luminescence, 3 h; 0.91% of 290,000 active;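 active means inhibition above the screen-wide mean plus 3 SD, computed separately per campaign, cut at about 16% in these data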;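 further: inhibitors lower the luminescence because luciferase stays unfolded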
SENP8 block-2: SENP8 protease inhibitors, primary screen, biochemical, luminescence; inhibition, % at 10 µM; purified SENP8, Z-RLRGG-aminoluciferin cleavage; 1.2% of 330,000 active; in the data active means inhibition above about 50%
SENP8 conf-1: SENP8 protease inhibitors, retest, confirmation, biochemical, luminescence, single concentration; 40% of 6,200 active; shares compounds with SENP7 block; Recombinant SENP8, Z-RLRGG-aminoluciferin luminescence, 60 min; inhibition, % at 12.5 µM;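 active means mean inhibition across replicates above about 50%, limit read from the data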
SENP6 confirm: SENP6 protease inhibitors, confirmation, biochemical, luminescence, single concentration. shares compounds with SENP7 block. recombinant SENP6, Z-RLRGG-aminoluciferin luminescence. inhibition, % at 12.5 µM. 58% of 6,200 active. AID 488915, 2010
SENP7 confirm: SENP7 protease inhibitors, retest, confirmation, biochemical, luminescence, single concentration; shares compounds with SENP7 block; recombinant SENP7, Z-RLRGG-aminoluciferin luminescence, 40 min; inhibition, % at 12.5 µM; 69% of 6,200 active
Casp3 SENP sel: caspase-3 protease inhibitors, confirmation, selectivity assay for SENP inhibitor project, biochemical, single concentration; shares compounds with SENP7 block; purified caspase-3, Z-DEVD-aminoluciferin luminescence, 60 min; inhibition, % at 12.5 µM; 60% of 6,200 active; AID 488918, 2010;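 active means mean inhibition above about 50%, limit read from the data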
Target sequence (P42574 28-227 limits assumed): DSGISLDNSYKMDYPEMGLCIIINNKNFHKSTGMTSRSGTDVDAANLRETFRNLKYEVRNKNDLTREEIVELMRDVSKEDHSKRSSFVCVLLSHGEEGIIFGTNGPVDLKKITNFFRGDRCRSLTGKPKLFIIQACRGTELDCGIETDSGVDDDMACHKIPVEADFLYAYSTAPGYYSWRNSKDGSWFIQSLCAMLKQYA
Luc interf: luminescence interference (SENP counter-screen) | shares compounds with SENP7 block | inhibition, % at 12.5 µM | Pre-incubated SENP8/Z-RLRGG-aminoluciferin, luciferase luminescence interference | 39% of 6,200 active;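 active means mean inhibition above about 50% when retested at one dose, limit read from the data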
SENP8 conf-2: human SENP8 protease inhibitors, confirmation, biochemical, Nedd8 protein substrate, single concentration | shares compounds with SENP8 block-1 | purified SENP8, Nedd8-AMC/pro-Nedd8 cleavage fluorescence, 30 min | inhibition, % at 25 µM | 15% of 1,400 active | AID 624319, 2012; in the data active means inhibition mostly above about 39%, no sharp cut-off; inactive means mostly below about 34%
Hits are given with their value; – = inactive; · = no result shown.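 How the source made its calls, unless noted: active means mean inhibition above about 50% in the one-dose retest (limit read from the data); inactive means the rest.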

SMILES	SENP8 block-1	SENP7 block	SENP6 inh	HSP90 refold inh	SENP8 block-2	SENP8 conf-2	others
O=C1CCCc2c1[nH]c1ccccc21	–	–	–	–	–	·
CN(C)c1cc(Nc2cccc(O)c2)c([N+](=O)[O-])c2nonc12	45	–	–	–	–	–
COc1cccc(Cn2c(-c3cccs3)noc2=O)c1	–	–	–	–	–	·
O=C(COC(=O)/C=C/c1ccc([N+](=O)[O-])cc1)NC(=O)NC1CCCCC1	–	–	–	·	–	·
c1ccc(-c2n[nH]c(-c3ccccn3)n2)cc1	41	64	61	–	–	–	SENP8 conf-1=51;SENP6 confirm=51;SENP7 confirm=86;Casp3 SENP sel=83;Luc interf=64
Cc1csc(NC(=O)c2ccc3c(=O)n4c(nc3c2)CCCCC4)n1	–	–	–	–	–	·
CCN1CCN(C(=O)C(C)Nc2cc(Cl)c(OC)cc2OC)CC1 (configuration not stated)	44	–	–	–	–	–
Nc1c(C(=O)N/N=C/c2cccnc2)cnn1-c1ccccc1	–	–	–	–	–	·
COc1cccc(NC(=O)NC2CCCCCCC2)c1	–	–	–	–	–	·
O=[N+]([O-])c1ccccc1N/N=C/c1c[nH]c2ccccc12	41	79	82	–	63	–	SENP8 conf-1=–;SENP6 confirm=–;SENP7 confirm=96;Casp3 SENP sel=–;Luc interf=–
O=C(N/N=C1\C/C(=N\NC(=O)c2ccncc2)c2ccccc21)c1ccncc1	98	–	85	–	64	95	SENP8 conf-1=–;SENP6 confirm=–;SENP7 confirm=–;Casp3 SENP sel=–;Luc interf=–
O=C1Cc2ccccc2C(=O)N1Cc1cccc(Cl)c1	103	·	·	16	·	46
C(=Nc1ccccc1)c1ccc[nH]1	–	·	·	·	·	·
CCCNCc1cc(OC)c(OCCC)cc1Cl	40	–	–	–	–	–
O=[N+]([O-])c1ccc(NN=Cc2ccc(O)cc2O)nc1	–	·	·	·	·	·
Cc1ccc(-c2noc(CCC(=O)N(C)c3ccccc3C)n2)cc1	–	–	–	–	–	·
Cc1c(NC(=O)C(C)OC(=O)c2ccc([N+](=O)[O-])s2)c(=O)n(-c2ccccc2)n1C (configuration not stated)	48	–	58	–	54	73	SENP8 conf-1=–;SENP6 confirm=79;SENP7 confirm=–;Casp3 SENP sel=–;Luc interf=–
Cc1noc(C)c1CSCC(=O)Nc1nc2ccccc2s1	–	–	–	–	–	·
CC(C)(C)C1CCC2(CC1)C(Nc1cccc(C(F)(F)F)c1)=NC(=S)N2CC#N (configuration not stated)	–	–	–	–	–	·
CCSc1nnc(NC(NC(=O)c2ccco2)(C(F)(F)F)C(F)(F)F)s1	41	–	–	–	–	–
COc1cccc(NC(=S)/C(=C(\[O-])c2ccc(OC(F)F)cc2)[n+]2ccccc2)c1	61	–	53	–	–	70	SENP8 conf-1=–;SENP6 confirm=–;SENP7 confirm=–;Casp3 SENP sel=–;Luc interf=–
CC(NC(=O)Nc1ccc(O)cc1)(C(F)(F)F)C(F)(F)F	78	–	–	–	–	–
CCCCCCC#Cc1ccc2c(c1)COc1c3ccccc3nn1-2	–	–	–	·	–	·
CCOc1ccc(OCCCCN2CCCC2)cc1	42	–	–	–	–	–
O=C(c1cccn2c(=O)c3ccccc3nc12)N1CCN(c2ccccn2)CC1	–	–	–	–	–	·
SMILES	SENP8 block-1	SENP7 block	SENP6 inh	HSP90 refold inh	SENP8 block-2	SENP8 conf-2	others
Cc1ccc(C(=O)N/N=C/c2ccc(-c3cccc(Cl)c3)o2)cn1	–	–	–	–	–	·
O=C(NCCCN1CCCCCC1)C1CC(=O)N(CCc2ccccc2)C1 (configuration not stated)	56	–	–	–	–	–
Cc1ccc(C2CC(c3cccs3)=NN2C(=O)CCl)cc1 (configuration not stated)	–	–	–	–	–	·
O=[N+]([O-])c1ccc(Sc2ccccc2Cl)nc1	40	–	–	–	–	–
O=C1Cc2ccccc2C(=O)N1Cc1ccccc1	85	79	91	–	94	–	SENP8 conf-1=–;SENP6 confirm=88;SENP7 confirm=64;Casp3 SENP sel=72;Luc interf=–
COC(=O)c1[nH]c(=O)c2ccccc2c1O	41	–	64	–	52	–	SENP8 conf-1=–;SENP6 confirm=–;SENP7 confirm=–;Casp3 SENP sel=–;Luc interf=–
Cc1ccc(/C=N/n2nnnc2N)o1	42	–	–	–	–	–
CSc1cc(C)n(-c2ccc(Cl)cc2)c(=S)c1C(C)=O	42	–	–	–	–	–
CC(C)C[C@H](NC(=O)c1cc2cc(Cl)ccc2n1C)C(=O)N1CCC[C@H]1C(=O)O	47	–	–	–	–	–
O=C(CSc1nnc(-c2cccs2)o1)OCc1ccccc1	–	–	–	·	–	·
Clc1ccc(-c2cccs2)nn1	–	–	–	–	–	·
O=C1Cc2ccccc2C(=O)N1c1cccc(Cl)c1	71	–	52	–	–	–	SENP8 conf-1=–;SENP6 confirm=–;SENP7 confirm=–;Casp3 SENP sel=–;Luc interf=–
COc1ccc2cc(C(c3nnnn3C(C)(C)C)N3CCc4ccccc4C3)c(=O)[nH]c2c1 (configuration not stated)	·	–	–	–	–	·
Oc1cc(NCCN2CCOCC2)cc2cccnc12	64	64	74	·	61	91	SENP8 conf-1=–;SENP6 confirm=76;SENP7 confirm=–;Casp3 SENP sel=95;Luc interf=–
CCOc1ccc(Br)cc1C1=NN(C(C)=O)C(c2ccc([N+](=O)[O-])s2)O1 (configuration not stated)	60	–	–	–	–	56
CCCCCC(=O)Nc1ccc(N2CCOCC2)c(S(=O)(=O)Nc2ccc(OC)cc2)c1	–	–	–	·	–	·
CCSc1nc(C)c(C(C)=O)cc1C#N	–	–	–	–	–	·
O=C1Cc2ccccc2C(=O)N1c1ccccc1	53	–	54	–	–	–	SENP8 conf-1=–;SENP6 confirm=–;SENP7 confirm=–;Casp3 SENP sel=–;Luc interf=–
